Test results as given in PubChem BioAssay (EPA / NIEHS).
Inconclusive results are not listed. Activity calls are given as the source filed them. How the source made its calls, unless noted: active means hit-call score of the fitted dose curve at least 0.9, where 1 is the maximum; inactive means score below 0.9.

What was measured:
[1] = test system: SRY-box transcription factor 2 (SOX2) Protein Expression, Deisenroth Lab, SOX2 (gene 6657); experiment: CCTE_Deisenroth_DEVTOX-GLR_legacy_Sox2: (Legacy) CCTE's DevTox GLR-Endo Assay Evaluation of SRY-box transcription factor 2 (SOX2) Protein Expression, Deisenroth Lab (AID 2284346)
How it was run: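 RUES2-GLR human pluripotent cells seeded 24 h, then differentiated 48 h in defined media with two chemical doses 24 h apart (10-point, 1 nM–200 uM). Fixed, nuclear-stained, imaged; % Sox2+ cells (>5x BMAD over endoderm control median), DMSO-subtracted, fitted upward.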

[2] = test system: SRY-box transcription factor 17 (SOX17) Protein Expression, Deisenroth Lab, SOX17 (gene 64321); experiment: CCTE_Deisenroth_DEVTOX-GLR_Endo_SOX17: CCTE's DevTox GLR-Endo Assay Evaluation of SRY-box transcription factor 17 (SOX17) Protein Expression, Deisenroth Lab (AID 2284413)
How it was run: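 Endpoint: % change in SOX17+ fraction (SOX17+ cells / cell count) vs 0.2% DMSO solvent control. RUES2-GLR reporter cells, 48 h endoderm differentiation, two doses at 24 h intervals, high-content fluorescence imaging, 5 fields/well.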

[3] = test system: Brachyury (BRA) Protein Expression, TBXT (gene 6862); experiment: CCTE_Deisenroth_DEVTOX-GLR_Endo_BRA: CCTE's DevTox GLR-Endo Assay Evaluation of Brachyury (BRA) Protein Expression, Deisenroth Lab (AID 2284417)
How it was run: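 RUES2-GLR human pluripotent cells, seeded 24 h, then differentiated 48 h in defined media with two chemical exposures 24 h apart (10-point series, 1 nM - 200 uM). Fixed, nuclear-stained, imaged; endpoint is percent BRA+ cells minus 0.2% DMSO control.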

[4] = CCTE_Deisenroth_DEVTOX-GLR_Endo_CellCount: Viability Assessment in CCTE's DevTox GLR-Endo Assay, Deisenroth Lab (AID 2284420)
Protocol: CCTE_Deisenroth_DEVTOX-GLR_Endo assay is a cell-based, multiplex-readout assay that uses RUES2-GLR, a human pluripotent cell line, with measurements taken at 48 hours after chemical dosing in a 384-well microplateCCTE_Deisenroth_DEVTOX-GLR_Endo_CellCount is 1 of 4 assay components calculated from the CCTE_Deisenroth_DEVTOX-GLR_Endo assay and it measures cell count. Using fluorescent nuclear staining, loss-of-signal activity can be used to understand changes in cell viability with fluorescent microscopy. It is designed to make measurements of nuclei counts as a surrogate for cell number, as detected with optical fluorescence microscopy by Perkin Elmer Harmony nuclei detection algorithm. To generalize the intended target to other relatable targets, this assay component is annotated to the cell cycle intended target family, where the subfamily is cytotoxicity.Data from the assay component CCTE_Deisenroth_DEVTOX-GLR_Endo_CellCount was analyzed as 1 assay endpoint. The endpoint the percent change in cell count relative to the 0.2% DMSO control in the CCTE_Deisenroth_DEVTOX-GLR_Endo assay. Furthermore, this assay endpoint can be referred to as a primary readout, because this assay has produced multiple assay endpoints where this one serves as a measure of cytotoxicity.
(§1) All assay protocols are aligned to the DevTox GLR-Endo assay workflow. […]

[5] = test system: SRY-box transcription factor 2 (SOX2) Protein Expression, Deisenroth Lab, SOX2 (gene 6657); experiment: CCTE_Deisenroth_DEVTOX-GLR_Pluri_SOX2: CCTE's DevTox GLR-Pluri Assay Evaluation of SRY-box transcription factor 2 (SOX2) Protein Expression, Deisenroth Lab (AID 2284428)
Protocol: CCTE_Deisenroth_DEVTOX-GLR_Pluri assay is a cell-based, multiplex-readout assay that uses RUES2-GLR, a human pluripotent cell line, with measurements taken at 48 hours after chemical dosing in a 384-well microplateCCTE_Deisenroth_DEVTOX-GLR_Pluri_SOX2 is 1 of 4 assay components calculated from the CCTE_Deisenroth_DEVTOX-GLR_Pluri assay and it measures an the percentage of cells in an pluripotent state. Using a type of inducible fluorescent protein reporter, gain-of-signal activity can be used to understand changes in gene expression with fluorescent microscopy. The percentage of SOX2+ cells are determined by calculating the number of SOX2+ cells divided by the cell count. To generalize the intended target to other relatable targets, this assay component is annotated to the transcription factor intended target family, where the subfamily is SRY-related HMG-box.Data from the assay component CCTE_Deisenroth_DEVTOX-GLR_Pluri_SOX2 was analyzed as 1 assay endpoint. The endpoint is the percent change in the SOX2+ cell population relative to the 0.2% DMSO control in the CCTE_Deisenroth_DEVTOX-GLR_Pluri assay. Furthermore, this assay endpoint can be referred to as a primary readout, because this assay has produced multiple assay endpoints where this one serves as a measure of […].
as §1

[6] = test system: Brachyury (BRA) Protein Expression, Deisenroth Lab, TBXT (gene 6862); experiment: CCTE_Deisenroth_DEVTOX-GLR_Pluri_BRA: CCTE's DevTox GLR-Pluri Assay Evaluation of Brachyury (BRA) Protein Expression, Deisenroth Lab (AID 2284429; active means hit-call score of the fitted dose curve at least 0.9, where 1 is the maximum)
Protocol: CCTE_Deisenroth_DEVTOX-GLR_Pluri assay is a cell-based, multiplex-readout assay that uses RUES2-GLR, a human pluripotent cell line, with measurements taken at 48 hours after chemical dosing in a 384-well microplateCCTE_Deisenroth_DEVTOX-GLR_Pluri_BRA is 1 of 4 assay components calculated from the CCTE_Deisenroth_DEVTOX-GLR_Pluri assay and it measures an the percentage of cells in an mesoderm state. Using a type of inducible fluorescent protein reporter, gain-of-signal activity can be used to understand changes in gene expression with fluorescent microscopy. The percentage of BRA+ cells are determined by calculating the number of BRA+ cells divided by the cell count. To generalize the intended target to other relatable targets, this assay component is annotated to the transcription factor intended target family, where the subfamily is T-box protein.Data from the assay component CCTE_Deisenroth_DEVTOX-GLR_Pluri_BRA was analyzed as 1 assay endpoint. The endpoint is the percent BRA+ cell population minus the 0.2% DMSO control in the CCTE_Deisenroth_DEVTOX-GLR_Pluri assay. Furthermore, this assay endpoint can be referred to as a secondary readout, because this assay has produced multiple assay endpoints where this one serves as a measure of mesoderm differentiation.
as §1

[7] = CCTE_Deisenroth_DEVTOX-GLR_Pluri_CellCount: Viability Assessment in CCTE's DevTox GLR-Pluri Assay Evaluation of Total Cell Counts, Deisenroth Lab (AID 2284430)
Protocol: CCTE_Deisenroth_DEVTOX-GLR_Pluri assay is a cell-based, multiplex-readout assay that uses RUES2-GLR, a human pluripotent cell line, with measurements taken at 48 hours after chemical dosing in a 384-well microplateCCTE_Deisenroth_DEVTOX-GLR_Pluri_CellCount is 1 of 4 assay components calculated from the CCTE_Deisenroth_DEVTOX-GLR_Pluri assay and it measures cell count. Using fluorescent nuclei staining, gain-of-signal activity can be used to understand changes in cell viability with fluorescent microscopy. It is designed to make measurements of nuclei counts as a surrogate for cell number, as detected with optical fluorescence microscopy by Perkin Elmer Harmony nuclei detection algorithm. To generalize the intended target to other relatable targets, this assay component is annotated to the cell cycle intended target family, where the subfamily is cytotoxicity.Data from the assay component CCTE_Deisenroth_DEVTOX-GLR_Pluri_CellCount was analyzed as 1 assay endpoint. The endpoint the percent change in the cell count relative to the 0.2% DMSO control in the CCTE_Deisenroth_DEVTOX-GLR_Pluri assay. Furthermore, this assay endpoint can be referred to as a primary readout, because this assay has produced multiple assay endpoints where this one serves as a measure of cytotoxicity.
as §1

Measured: outcome

COC(=O)c1ccccc1C(=O)OC
inactive: [1] | [2] | [3] | [4] | [5] | [6] | [7]
